Data taken from PubChem BioAssay (NCI).
Values joined by “and” are separate entries in the source; they are usually repeats but may differ in a detail not shown here. Identical values can stand only once. About 83,000 compounds went through this panel and 20% of them were active in at least one assay; those are over-represented in the sample as a whole.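 Cell lines were cultured in 96-well plates, exposed to a single compound concentration, and assessed for percent growth 48 hours later.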 Active and inactive are the calls of the source. Where a SMILES comes first, the peptide text is derived from it.

What follows are compounds tested on HT29 colon (assay: NCI-60 one-dose screen, 48 h (100 = growth as untreated, 0 = no growth, -100 = all killed)). Conditions: 10 µM unless noted.
Description: Growth inhibition of the HT29 human tumor cell line is measured as a screen for anti-cancer activity. Cells are grown in 96 well plates and exposed to the test compound for 48 hours. Compounds are tested at a single concentration, which is 10^-5 M for most compounds. The reported endpoint is percent growth (GI% or GIPRCNT), where numbers from 0 - 100% represent growth inhibition, and numbers from -100% - 0 represent cell death. For example, a value of 40 represents 60% growth inhibition. A value of 0 means no net growth occurred over the course of the experiment. A value of -40 indicates 40% of cells at the beginning of the experiment died by the end of the experiment. A value of -100 means all cells are dead at the end of the experiment.
NCI-60 Human Tumor Cell Lines Screen was performed using the standard one-dose NCI protocol, which is described in more detail at https://dtp.cancer.gov/discovery_development/nci-60/default.htm.
Compounds with GIPRCNT values below 10 were considered active. Activity score was based on GIPRCNT using the following formula: […]
Score is 0 for GIPRCNT values of 100 or above, 50 for GIPRCNT values of 0, and 100 for GIPRCNT values of -100.

SMILES	growth
CN1CNC(=O)NC1	101% (inactive)
COc1ccc(Nc2ccc3ccccc3c2)cc1	64.9% (inactive)
CC(=O)OCC1OC(OC(C)=O)C(OC(C)=O)C(OC(C)=O)C1OC(C)=O (stereo not given)	110% (inactive) and 115% (inactive)
c1ccc(CNCCNCc2ccccc2)cc1	108% (inactive)
COc1ccc(N/C=C/C2=[N+](C)c3ccccc3C2(C)C)c(OC)c1	87.4% (inactive)
CCCCCCCCCCCCCCCCC(C(=O)O)C(O)(CC(=O)O)C(=O)O (stereo not given)	93.9% (inactive) and -31.8% (active)
C/C(=C\c1ccccc1)c1ccccn1	113% (inactive)
CCCCNc1ccc(Nc2ccccc2)cc1	51.5% (inactive)
O=C(O)CCCl	108% (inactive)
CC1CCC2(C(=O)O)CCC3(C)C(=CCC4C5(C)CCC(O)C(C)(C)C5CCC43C)C2C1C (stereo not given)	48.3% (inactive) and 111% (inactive)
CC(C)NC(=O)N/C=C(\C#N)C(N)=O	107% (inactive)
CCOC(=O)c1c(C)cc(=O)oc1C	103% (inactive)
CCN(CCNS(C)(=O)=O)c1ccc(N)c(C)c1	87.8% (inactive)
CC(C)(O)C(=O)O	104% (inactive)
O=C(/C=C/c1ccccc1)c1ccccc1	68.9% (inactive)
CC1CCC(C(C)C)C(NNC(N)=O)C1 (stereo not given)	102% (inactive)
NC(Cc1ccccc1)C(=O)NC(Cc1ccccc1)C(=O)O (stereo not drawn) (H-Phe-Phe-OH; configuration not given here)	101% (inactive) and 104% (inactive)
O=[N+]([O-])c1cccc(SSc2cccc([N+](=O)[O-])c2)c1	102% (inactive)
Nc1nc(N)c2[nH]cnc2n1	101% (inactive)
NN1CCOC(c2ccccc2)C1 (stereo not given)	113% (inactive)

SMILES	growth
CC1=C/C(O)CC(=O)Cc2nc(co2)C(=O)N2CCC=C2C(=O)OC(C(C)C)C(C)/C=C\C(=O)NC/C=C\1 (stereo not given)	76.7% (inactive)
O=C(CO)C(O)C(O)C(O)C(O)CO (stereo not given)	109% (inactive)
OCCN1CCCCCCC1	106% (inactive)
CC[C@H](CC[C@@H](C)[C@H]1CC[C@H]2[C@@H]3CC=C4C[C@@H](O)CC[C@]4(C)[C@H]3CC[C@]12C)C(C)C	101% (inactive) and 109% (inactive)
Cc1cc2ccccc2cn1	109% (inactive) and 102% (inactive)
c1ccc2c(c1)OC1OC2Oc2ccccc21	95.6% (inactive)
CC(=O)NCC(=O)c1ccc([N+](=O)[O-])cc1	107% (inactive)
CN(C)c1ccc(/C=C\C(=O)c2ccccc2)cc1	53.6% (inactive) and 58.5% (inactive) and 57.6% (inactive)
N#CC(C#N)N=Nc1cc(Cl)ccc1Cl	101% (inactive)
NC1CCC(C(=O)O)CC1 (stereo not given)	101% (inactive) and 102% (inactive)
Brc1ccc(SSc2ccc(Br)cc2)cc1	97.2% (inactive)
Cc1cc(-c2ccc(N=Nc3ccc4c(S(=O)(=O)O)cc(S(=O)(=O)O)c(N)c4c3O)c(C)c2)ccc1N=Nc1ccc2c(S(=O)(=O)O)cc(S(=O)(=O)O)c(N)c2c1O	83.6% (inactive)
O=c1n(CC2CO2)c(=O)n(CC2CO2)c(=O)n1CC1CO1 (stereo not given)	70.3% (inactive)
ClCCOCCOc1ccc(C2CCCCC2)cc1	106% (inactive)
Fc1ccc([I+]c2ccc(F)cc2)cc1	38.2% (inactive)
O=c1[nH]cnc2c1ncn2C1OC(CO)C(O)C1O (stereo not given)	116% (inactive) and 109% (inactive)
Cc1cc(-c2cc(C)c(O)c(C)c2)cc(C)c1O	96.1% (inactive)
CC1(C)COC(=S)N1	104% (inactive)
O=C1OC(c2ccccc2)=N/C1=C\c1ccccc1	113% (inactive)
c1ccc(-c2nc3ccccc3s2)cc1	114% (inactive)
